Autofluor counter: compound fluorescence in toxin protease inhibitor counterscreen; compound autofluorescence counterscreen, microsphere flow cytometry; active compounds read high; fluorescence intensity (no concentration beside the values); 360,000 tested, 3.1% active; AID 624483; in the data active means fluorescence intensity above about 16000; inconclusive means no clear call, values can overlap the other calls
BoNT-F LC inh: inhibitors of Botulinum neurotoxin F light chain protease | Multiplex microsphere protease cleavage assay, flow cytometry | inhibition, % at 10 µM | 360,000 tested, 0.22% active | AID 588497; in the data active means inhibition above about 35%, passing the limit was not always enough; inconclusive means no clear call, values can overlap the other calls; further: plate controls were buffer without enzyme for full effect and enzyme alone for no effect
BoNT A protease: BoNT A light chain protease inhibition | multiplex microsphere protease substrate cleavage, flow cytometry | inhibition, % at 10 µM | 360,000 tested, 0.17% active; further: plate controls were buffer without enzyme for full effect and enzyme alone for no effect
Anthrax LF prot: blocks Bacillus anthracis lethal factor protease | P15917 | multiplex microsphere protease cleavage assay, LF | inhibition, % at 10 µM | 360,000 tested, 0.12% active | AID 588501; further: plate controls were buffer without enzyme for full effect and enzyme alone for no effect
MazF activator: MazEF (E. coli) toxin RNase activation; 350,000 tested, 0.32% active; AID 504720; activation, % at 20 µM; FAM/BHQ RNA-DNA oligo cleavage fluorescence, 5 h; in the data active means activation above about 50%
Target sequence (P0AE70 whole entry, looked up): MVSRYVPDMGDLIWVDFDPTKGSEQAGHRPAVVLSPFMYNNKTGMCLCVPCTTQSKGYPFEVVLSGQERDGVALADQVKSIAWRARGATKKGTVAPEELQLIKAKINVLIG
An asterisk follows results filed as active; ! = a repeat was not active. The list is not random: actives were taken first. Their share in the collection is about 3.6%. Unless noted, no stated cut-off is given here; in the data, active means inhibition above about 30%; inconclusive means no clear call, values can overlap the other calls; inactive means below that.

`COc1ccc(OC)c(C(C)NC(=O)c2ccc(Br)cc2)c1` (stereo not given) gave Autofluor counter 9972, BoNT-F LC inh 2, BoNT A protease 1, Anthrax LF prot 3 and MazF activator 13.
For O=S(=O)(c1ccc(Cl)cc1Br)N1CCCCC1 the results were Autofluor counter 20568*, BoNT-F LC inh -7, BoNT A protease -2, Anthrax LF prot 1 and MazF activator -10.
CCOC(=O)CC(=O)CSc1nc(C)cc(C)c1C#N was read as Autofluor counter 3716, BoNT-F LC inh -6, BoNT A protease 1, Anthrax LF prot 1 and MazF activator -7.
For Cc1cccc(C)c1N(CC(=O)N1CCOCC1)S(C)(=O)=O the results were Autofluor counter 4033, BoNT-F LC inh 1, BoNT A protease 0, Anthrax LF prot -1 and MazF activator 7.
`O=C(Nc1nc2ccccc2[nH]1)Nc1ccccc1F` gave Autofluor counter 5178, BoNT-F LC inh 1, BoNT A protease 1, Anthrax LF prot -3 and MazF activator 4.
`Cc1c(-c2ccccc2)nc(N)c(C#N)c1-c1ccco1` gave Autofluor counter 20557*, BoNT-F LC inh -2, BoNT A protease 0, Anthrax LF prot 0 and MazF activator -11.
For COc1ccc(CN(CC(=O)NCC2CCCO2)C(=O)CNS(=O)(=O)c2ccccc2)cc1 (stereo not given) the results were Autofluor counter 3784, BoNT-F LC inh -16, BoNT A protease 0, Anthrax LF prot 2 and MazF activator 16.
`COc1ccccc1CNC(=O)C1CCN(C(=O)N(C)C)CC1` gave Autofluor counter 20518*, BoNT-F LC inh 1, BoNT A protease 0, Anthrax LF prot -2 and MazF activator -6.
COC(=O)c1ccc(NC(=O)c2cccc(Cl)c2)o1 was read as Autofluor counter 23122*, BoNT-F LC inh -4, BoNT A protease -1, Anthrax LF prot -3 and MazF activator 3.
CC1CCN(S(=O)(=O)c2ccc3c(c2)c(=O)c(C(=O)NCc2ccco2)cn3C)CC1 was read as Autofluor counter 3321, BoNT-F LC inh 38*, BoNT A protease 2, Anthrax LF prot 0 and MazF activator -8.
For COc1cc(OC)c(C2CC(=O)N3CN(c4ccccc4)CSC3=C2C#N)cc1OC (stereo not given) the results were Autofluor counter 20460*, BoNT-F LC inh 0, BoNT A protease inconclusive, Anthrax LF prot -4 and MazF activator 5.
`O=C(O)c1cc(-c2ccc(N3CCOCC3)cc2)nn1-c1ccc(F)cc1F` gave Autofluor counter 2063, BoNT-F LC inh -1, BoNT A protease 0, Anthrax LF prot -3 and MazF activator 2.
For Cn1cnnc1SCC(=O)NCCC(c1ccccc1)c1ccccc1 the results were Autofluor counter 2429, BoNT-F LC inh -8, BoNT A protease 0, Anthrax LF prot -1 and MazF activator 8.
`CC1CCCCN1C(=O)Cn1cc(C#N)c2ccccc21` (stereo not given) gave Autofluor counter 2862, BoNT-F LC inh -6, BoNT A protease 1, Anthrax LF prot -4 and MazF activator 7.
Cc1ccc(NS(=O)(=O)c2ccc(C(=O)NCC(c3ccco3)N(C)C)cc2)cc1 (stereo not given) was read as Autofluor counter 5202, BoNT-F LC inh 0, BoNT A protease 3, Anthrax LF prot -2 and MazF activator -1.
`COc1ccc(N2CCN(CCCNC(=O)C(=O)c3c(C)[nH]c4ccccc34)CC2)cc1` gave Autofluor counter 4381, BoNT-F LC inh -4, BoNT A protease 0, Anthrax LF prot -8 and MazF activator -3.
For O=C(Nc1cccc2nsnc12)c1cccs1 the results were Autofluor counter 21640*!, BoNT-F LC inh 4, BoNT A protease 2, Anthrax LF prot 0 and MazF activator 1.
`c1ccc(Cn2nnnc2-c2ccco2)cc1` gave Autofluor counter 16264*, BoNT-F LC inh 0, BoNT A protease 0, Anthrax LF prot 2 and MazF activator 2.
NC(=O)NC(=O)COC(=O)c1ccccc1Oc1ccccc1 was read as Autofluor counter 2550, BoNT-F LC inh 0, BoNT A protease 0, Anthrax LF prot -2 and MazF activator -1.
CC(C)NS(=O)(=O)c1ccc(CCC(=O)NCc2cccnc2)cc1 was read as Autofluor counter 3322, BoNT-F LC inh -22, BoNT A protease 1, Anthrax LF prot 4 and MazF activator 3.
Oc1cccc2ccc(Nc3ccccn3)nc12 was read as Autofluor counter 11243, BoNT-F LC inh 26, BoNT A protease 10, Anthrax LF prot 34* and MazF activator 15.
`Nc1ccc2c3c(ccc([N+](=O)[O-])c13)CC2` gave Autofluor counter 3681, BoNT-F LC inh -9, BoNT A protease 0, Anthrax LF prot -6 and MazF activator 14.
For Cc1cccc(-c2nnc(NC(=O)c3ccco3)s2)c1 the results were Autofluor counter 4936, BoNT-F LC inh -8, BoNT A protease -1, Anthrax LF prot 4 and MazF activator -1.
Screening CCN=C1S/C(=C\c2cc(OCC)c(O)cc2Br)C(=O)N1CC returned Autofluor counter 6185, BoNT-F LC inh 72*, BoNT A protease 7, Anthrax LF prot 30* and MazF activator -14.
O=C(CCCc1nc(-c2ccc(Cl)cc2)no1)N1CCOCC1 was read as Autofluor counter 5296, BoNT-F LC inh -6, BoNT A protease 0, Anthrax LF prot 3 and MazF activator -1.
For COc1ccc2c(c1)C1=NN(/C(C)=C\C(C)=O)C(c3ccccc3)C1CC2 (stereo not given) the results were Autofluor counter 21972*, BoNT-F LC inh -4, BoNT A protease 3, Anthrax LF prot 6 and MazF activator -10.
Cc1nc2c(C(=O)N3CCCC3)cnn2c(C)c1Cc1c(F)cccc1Cl was read as Autofluor counter 23177*, BoNT-F LC inh -4, BoNT A protease -1, Anthrax LF prot -5 and MazF activator 4.
O=c1cc(-c2ccccc2)oc2cc(O)c(O)c(O)c12 was read as Autofluor counter 4290, BoNT-F LC inh -6, BoNT A protease -1, Anthrax LF prot -9 and MazF activator 3.
FC(F)(F)c1cccc(CN2CCCCCC2)c1 was read as Autofluor counter 24319*, BoNT-F LC inh -4, BoNT A protease -2, Anthrax LF prot 0 and MazF activator 6.
For CCCC1(c2ccccc2)NC(=O)N(CC(=O)NCc2ccc(OC)cc2)C1=O (stereo not given) the results were Autofluor counter 3950, BoNT-F LC inh 14, BoNT A protease -1, Anthrax LF prot -6 and MazF activator -2.
`CCOc1ccc2nc(Nc3nc(CSc4nnnn4-c4ccccc4)cc(=O)[nH]3)nc(C)c2c1` gave Autofluor counter 20506*, BoNT-F LC inh 1, BoNT A protease inconclusive, Anthrax LF prot 3 and MazF activator -76.
CC(C)CC1C(=O)N(Cc2cn(CC3CCCCC3)nn2)CCS(=O)(=O)N1Cc1ccc(-c2ccncc2)cc1 (stereo not given) was read as Autofluor counter 2829, BoNT-F LC inh -4, BoNT A protease 0, Anthrax LF prot -4 and MazF activator 0.
Screening OCCC1CN(Cc2cccn2-c2ccccn2)CCN1Cc1ccccc1 (stereo not given) returned Autofluor counter 4414, BoNT-F LC inh -3, BoNT A protease 0, Anthrax LF prot 3 and MazF activator 598*.

Assay outcomes as filed in PubChem BioAssay.
